ssDAF-12 act: S. stercoralis DAF-12 nuclear receptor activators, primary screen, cell-based, luminescence, HEK293, GRIP1 co-expression, lit1-tk-luc. activation, % at 6.8 µM. Nuclear hormone receptor DAF-12 (Strongyloides stercoralis). 370,000 tested, 1% active. HEK293 ssDAF-12/GRIP1 lit1-tk-luc reporter; % of 3 µM dafachronic acid response. AID 652126, 2013;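 active = activation above the mean over all tested compounds plus 3 SD, cut at about 0.9% in these data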;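 also: 0% = DMSO-only wells and 100% = 3 µM delta7-dafachronic acid wells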
DAX1 inh-1: DAX1 (NR0B1) inhibitors, primary screen, cell-based, HEK293, Gal4-DAX1, luciferase luminescence; 340,000 tested, 0.99% active; HEK293 Gal4-DAX1 luciferase reporter; AID 504766, 2011; inhibition, % at 6.75 µM; Nuclear receptor subfamily 0 group B member 1 (Homo sapiens), P51843;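 active = inhibition above the mean over all tested compounds plus 3 SD, cut at about 4.2% in these data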;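 also: 0% = DAX1-transfected cells with DMSO and 100% = empty-vector control cells with DMSO; inhibition shows as a rise in luminescence from relieved DAX1 repression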
DAX1 inh-2: DAX1 (NR0B1) inhibitors on StAR promoter, primary screen, cell-based, luminescence, SF-1 (NR5A1), full-length DAX-1. inhibition, % at 6.8 µM. AID 652010, 2013. HEK293T StAR-luciferase reporter, SF-1/DAX-1 repression relief. 370,000 tested, 1.1% active;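 active = inhibition above the mean over all tested compounds plus 3 SD, cut at about 3.6% in these data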;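 also: 0% = DAX-1 cells with DMSO and 100% = cells lacking DAX-1 with DMSO; higher inhibition means more luminescence from relief of DAX-1 repression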
hgDAF-12 ag: H. glycines DAF-12 receptor agonists, primary screen, cell-based, luminescence, HEK293, GAL4 fusion, UAS-luciferase. Nuclear hormone receptor DAF-12 (Heterodera glycines), GAL4 fusion. HEK293 GAL4-hgDAF12 UAS-luciferase reporter, agonist luminescence; normalized to butyrate control. activation, % at 6.8 µM. 370,000 tested, 1.8% active. AID 687014, 2013;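 active = activation above a cutoff set at the mean of all screened compounds plus 3 SD, cut at about 10% in these data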;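 also: 0% = DMSO wells and 100% = sodium butyrate wells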
hcDAF-12 act: H. contortus DAF-12 nuclear receptor activators, primary screen, cell-based, luminescence, HEK293, lit1-tk-luc reporter | HEK293 hcDAF-12 lit1-tk-luc reporter; 0% DMSO, 100% Δ7-dafachronic acid | activation, % at 6.8 µM | 370,000 tested, 1.4% active;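 active = activation above the mean of all tested compounds plus 3 SD, cut at about 5.5% in these data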;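 also: 100% = response to 3 µM Δ7-dafachronic acid high control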
LXRb hcDAF ctr: LXR agonists, Gal4 luciferase reporter, confirmation, counter-screen for hcDAF-12 agonist project, cell-based, luminescence, HEK293, H. contortus campaign. shares compounds with hcDAF-12 act. HEK293 Gal4-LXR tk-luc reporter, 24 h; normalized: DMSO 0%, positive control 100%. activation, % at 6.8 µM. 3,400 tested, under 10 active. AID 743027, 2013;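 active = mean percent activation of the reporter above a cutoff set as the average over tested compounds plus their standard deviation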
Target sequence (P55055 whole entry, looked up, the tested form may be a part): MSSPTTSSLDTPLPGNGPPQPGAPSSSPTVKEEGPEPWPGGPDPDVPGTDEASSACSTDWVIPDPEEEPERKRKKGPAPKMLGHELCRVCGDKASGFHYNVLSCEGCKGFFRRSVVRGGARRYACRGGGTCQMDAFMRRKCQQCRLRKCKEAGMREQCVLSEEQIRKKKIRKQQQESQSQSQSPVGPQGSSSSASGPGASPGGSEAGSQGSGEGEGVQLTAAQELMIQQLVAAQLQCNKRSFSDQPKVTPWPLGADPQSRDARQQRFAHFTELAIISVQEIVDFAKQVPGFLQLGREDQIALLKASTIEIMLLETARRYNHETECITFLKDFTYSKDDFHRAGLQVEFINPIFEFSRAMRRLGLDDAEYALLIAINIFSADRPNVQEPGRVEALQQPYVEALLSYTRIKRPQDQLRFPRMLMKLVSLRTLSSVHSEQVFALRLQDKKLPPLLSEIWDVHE
hcDAF12 conf: H. contortus DAF-12 receptor agonists, confirmation, cell-based, luminescence, HEK293, lit1-tk-luc, triplicate; AID 743032, 2013; 3,400 tested, 61% active; HEK293 hcDAF-12 lit1-tk-luc reporter; % of Δ7-dafachronic acid response; shares compounds with hcDAF-12 act; activation, % at 6.8 µM;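 active = mean activation across triplicate tests above the threshold derived from the earlier primary screen, cut at about 5.5% in these data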;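 also: 0% = DMSO only wells and 100% = 3 µM Δ7-dafachronic acid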
Active calls of the source: *; . = not tested or not shown. Compounds with a hit are over-represented: about 4.1% of the library has one in this group of screens.

SMILES	ssDAF-12 act	DAX1 inh-1	DAX1 inh-2	hgDAF-12 ag	hcDAF-12 act	LXRb hcDAF ctr	hcDAF12 conf
Oc1ccc2ccccc2c1C=Nc1ccccc1Br	0.1	0.6	0.1	1.7	-0.5	.	.
Cc1ccc2nc(NC(=S)NC(=O)c3cccs3)sc2c1	0.9*	2.4	1.3	11.2*	7.2*	1.2	15.4*
O=C(Nc1ccc(NC(=O)c2ccccc2Cl)c(Cl)c1)c1ccccn1	-1.1	.	.	6.2	-0.6	.	.
O=C1NC(=O)C(=Cc2ccccc2)N1	-1.0	1.1	0.8	-2.4	0.0	.	.
Cn1nc(-c2ccc(Cl)cc2)c2cc(C(=O)N3CCCC3)sc21	-0.2	-1.7	0.4	-0.4	3.5	.	.
COc1ccc(CNC(=O)C(=O)c2cn(CC(=O)N3CCCC3)c3ccccc23)cc1	0.4	0.1	0.5	0.7	7.2*	0.0	3.4
Cc1ccc(S(=O)(=O)Oc2cccc([N+](=O)[O-])c2)cc1	-1.1	0.2	-1.1	-1.2	0.0	.	.
CCC1CCCCN1CCCNC(=O)c1ccc2c(c1)NC(=O)CN2C (stereo not drawn)	-0.8	0.8	-0.6	-0.4	8.8*	-0.3	-1.2
CC(C)CSc1ncccc1-c1nc2ccccc2[nH]1	-0.5	.	-0.6	-0.8	-1.9	.	.
COc1ccc(C(=O)N2CCCC(c3cc(C(=O)NCc4ccccc4)no3)C2)cc1 (stereo not drawn)	-1.8	.	-2.0	2.2	-1.2	.	.
COc1cccc(C(=O)NC(=S)Nc2cccnc2)c1	1.0*	-0.5	0.7	7.4	7.8*	0.3	1.1
CCCn1c(C)cc(C(=O)CN2C(=O)c3ccccc3C2=O)c1C	0.9*	0.5	3.4	11.2*	9.7*	0.7	12.4*
Cn1c(NC(=O)C[n+]2cc(-c3ccccc3)n3c2CCC3)cc(=O)n(C)c1=O	-1.0	-0.8	0.3	2.2	7.1*	-0.3	0.3
O=c1c2ccccc2cnn1-c1ccc(Cl)cc1	1.9*	1.3	2.9	16.8*	12.1*	1.6	10.2*
Cc1ccc(Nc2nc(-c3cccnc3)cs2)cc1C	3.8*	4.3*	3.5	19.1*	19.6*	1.6	18.7*
CC(C)[C@H](NC(=O)[C@@H]1CCCN1)C(=O)N1CCC2CCN(S(=O)(=O)c3ccccc3)CC21 (stereo partly drawn)	-1.1	.	0.1	0.6	-2.5	.	.
CN1CCN(C(=O)Nc2ccccc2CC[N+](=O)[O-])CC1	0.4	0.3	0.5	-0.6	13.2*	0.0	3.9
Cc1cc2ccccn2c1C(=O)Nc1ccc(Cl)cc1	0.3	3.4	1.1	10.2	8.8*	0.5	9.4*
Cc1ccc(S(=O)(=O)NC(=O)NCCCN2CCOCC2)cc1	-0.4	3.4	-0.4	-0.2	7.6*	-0.4	0.6
Cc1ccc(CNC(=O)O[C@H]2CC[C@@]34CCCN3C(=O)CCC[C@H]4[C@H]2C)cc1	-1.5	.	.	1.6	-2.5	.	.
N/C(=N/OC(=O)c1cccc([N+](=O)[O-])c1)c1cccc([N+](=O)[O-])c1	-1.6	-0.6	-0.5	1.0	-1.6	.	.
COc1cc(CN2CCC(C(=O)NC(c3ccc(-c4ccccc4)cc3)c3cnccn3)CC2)cc(OC)c1 (stereo not drawn)	-1.2	.	-0.8	0.5	-1.5	.	.
Cn1c(CNc2ccccc2)nc2ccccc21	1.1*	1.6	1.6	10.3	8.7*	0.4	6.9*
Nc1ccccc1SSc1ccccc1N	-0.1	0.5	-1.1	4.0	10.5*	0.2	5.3
CC(NC(=O)CCC(=O)NC(C)c1ccccc1)c1ccccc1 (stereo not drawn)	-1.8	0.8	0.9	0.1	-1.7	.	.
SMILES	ssDAF-12 act	DAX1 inh-1	DAX1 inh-2	hgDAF-12 ag	hcDAF-12 act	LXRb hcDAF ctr	hcDAF12 conf
COc1cccc(/C=N/Nc2ccccc2C(=O)O)c1O	1.4*	5.0*	2.7	9.1	7.8*	1.0	11.2*
COC1=C[C@H](C(=O)NCc2ccccc2)[C@H](C)[C@@H](c2ccccc2)CC1=O	-1.1	.	0.7	-0.7	0.5	.	.
COc1ccc2ccccc2c1/C=N/N1C(=O)CSC1=S	0.5	-0.7	-0.4	-0.8	0.9	.	.
NC(=O)c1ccccc1OCc1nc2ccccc2s1	0.4	2.1	2.0	12.7*	13.8*	1.3	13.6*
CCCCC(=O)N(C)c1c(CC)nc2c(OCCOc3ccc(F)cc3)cccn12	-1.9	.	-0.7	-4.7	-2.4	.	.
COCCN1C(=O)CSCC1(C)C(=O)NCc1ccccc1 (stereo not drawn)	0.0	.	0.9	-2.2	-0.2	.	.
O=C(N/N=C/c1ccccn1)c1ccc(Cl)cc1	-0.2	0.7	-0.1	-0.7	0.6	.	.
Cc1nc(SCC(=O)N(C)c2ccccc2)[nH]c(=O)c1C	-1.8	.	.	-5.2	0.0	.	.
Clc1cccc(Nc2nc(-c3cccnc3)cs2)c1	1.8*	5.4*	0.6	11.3*	8.9*	0.8	10.7*
CN(c1ccccc1)c1ccc(/C=N/N2CCOCC2)cc1	-0.9	5.8*	2.1	11.3*	7.0*	1.2	5.9*
CCNC(=S)N/N=C/c1c(C)nn(-c2cccc(Cl)c2)c1Cl	-1.3	-1.4	-0.3	0.8	-0.2	.	.
NC(=O)c1ccccc1NCC(=O)c1ccc(Cl)cc1	-1.0	1.9	0.3	1.4	1.7	.	.
COc1ccc(-c2cc(NC=O)c3ncc(-c4cccc(C(C)=O)c4)n3c2)cc1	-1.6	.	-1.7	-2.2	-1.9	.	.
Clc1ccc(/C=N/NC2=Nc3cccc4cccc2c34)cc1	0.5	3.7	1.4	7.1	6.7*	1.1	10.1*

From PubChem
